# In the library only some 17% were active in any assay of this set; here they are far more common.
# TDP1 cell CPT = DT40-hTDP1 cell growth loss with CPT; Potency, µM (series often up to 46.2 µM), for the others: at the highest dose activity change, negative = growth inhibition, usual class: inhibitors; 12% of 420,000 active; AID 686979; chicken DT40 Tdp1-/-;hTDP1 cells + 20 nM CPT, ATP luminescence, 48 h; note: % is set by controls: 0 for no effect and ±100 for the full control effect; nearly all actives have a fitted effect of over 55% in size
#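 Chicken DT40 Tdp1-/- cells complemented with human TDP1, 400 cells/well, exposed to compounds plus 20 nM camptothecin for at least 48 h at 37 C; viability read as ATP content by CellTiter-Glo luminescence.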
# TGFb SMAD3 inh = blocks TGF-b signaling; HepG2 CAGA-GFP TGF-b/SMAD3 reporter, GFP fluorescence, 18 h; TGF-beta stimulated, 500 pg/mL final; Potency, µM (highest dose often 46.1 µM), for the others: at the top dose activity, negative = inhibition, usual class: inhibitors; 1.2% of 410,000 active; note: % is set by controls: 0 for no effect and ±100 for the full control effect; nearly all actives have a fitted effect of over 65% in size
#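 HEPG2 CAGA-GFP cells (1000/well, DMEM with 1% FBS) were pre-incubated 2 h at 37 degrees C, given compound by pin tool, then stimulated with TGF-beta at 500 pg/mL final for 18 h before per-cell GFP fluorescence imaging.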
# ATXN viability = cell viability loss in ATXN counter-screen; Potency, µM (doses to about 56.7 µM), usual class: cytotoxic; 0.49% of 400,000 active; S2 cells (HEK-293 line with an ATXN2-luciferase reporter) viability, CellTiter-Fluor protease fluorescence, 24 h; note: nearly all actives have a fitted effect of over 40% in size
# TDP1 cell noCPT = qHTS for Inhibitors of human tyrosyl-DNA phosphodiesterase 1 (TDP1): qHTS in cells in absence of CPT | DT40 Tdp1-/- hTDP1 cells, no CPT, ATP luminescence, 48 h | Potency, µM (highest dose often 46.2 µM), for inactives: at the top dose activity change, negative = growth inhibition, actives largely listed as inhibitors | 15% of 420,000 active; note: % is set by controls: 0 for no effect and ±100 for the full control effect; nearly all actives have a fitted effect of over 55% in size
#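 DT40 Tdp1-/-;hTDP1 cells, no CPT (DMSO vehicle only), 400 cells/well; compounds pin-transferred; ≥48 hr, 37 °C; CellTiter-Glo 30 min RT dark, luminescence read.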
# ATXN2 expr inh = ATXN2 expression inhibition; 0.72% of 360,000 active; Potency, µM (highest dose often 57 µM), for the others: at the highest dose activity change, negative = inhibition, hits mostly inhibitors; HEK-293 ATXN2-luciferase reporter, luminescence, 24 h; AID 1745845; note: % is set by controls: 0 for no effect and ±100 for the full control effect; nearly all actives have a fitted effect of over 55% in size
#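 qHTS (up to 57 uM final) was run with 24 h compound exposure of reporter cells at 37 °C. Each well was multiplexed: SteadyGlo luminescence measured ATXN2-luciferase expression after a fluorogenic Gly-Phe-AFC viability readout (25 uM final).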
# HepG2 tox = counter-screen for TGF-b inhibitors: cytotoxicity in HepG2 cells; HepG2 CAGA-GFP viability, ATP luminescence, 18 h; Potency, µM (series often up to 46.1 µM), for the others: at the highest dose activity change, negative = cytotoxicity, hits mostly cytotoxic; 0.76% of 410,000 active; AID 588856
#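 HepG2 CAGA-GFP cells (1000/well, DMEM with 1% FBS) received compound, then TGF-beta at 500 pg/mL final, and were incubated 18 hours at 37 degrees C. Viability was read by CellTiter-Glo luminescence. Media-only wells were set as complete cell-killing and DMSO as no toxicity.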
# An asterisk follows results filed as active; i = inactive; ? = inconclusive; nt = not tested or not shown; [ ] = dose if it differs, or a comment. Calls come from the whole dose curve; as a rule, active = well fitted curve in the direction sought with a large enough effect; inconclusive = small, poorly fitted or top-dose-only effect, or another doubt; inactive = no such curve, though single readings can be large; an effect the other way counts as inactive or inconclusive. Potency is the fitted concentration of half-maximal effect.
SMILES,TDP1 cell CPT,TGFb SMAD3 inh,ATXN viability,TDP1 cell noCPT,ATXN2 expr inh,HepG2 tox
Cc1noc(C)c1-c1nnc(-c2ccc(OC(F)(F)F)cc2)o1,-5%,2%,nt,-28%,1%,-17%
COc1ccccc1NC(=S)N(Cc1ccco1)Cc1cc2cc(C)ccc2[nH]c1=O,9.2µM*,4%,i,13µM*,-31%,13%
CC1=C(C(=O)OC(C)C)C(c2ccc(C)o2)C(C(=O)OC(C)C)=C(C)N1,-29%,?,i,?,-32%,6%
CC(C)(C)c1ccc(C(=O)NCCOc2ccccc2F)cc1,-17%,15%,i,-22%,13µM*,-4%
O=C(C[C@H]1C/C=C\C[C@@H](Cc2ccc(F)cc2)C(=O)O[C@H](c2ccccc2)CNC1=O)N[C@@H](CO)Cc1ccccc1,-22%,-5%,i,?,11%,0%
Cc1ccc(C(=O)CSc2nc3cc(S(=O)(=O)N4CCOCC4)ccc3o2)cc1,18µM*,0%,i,?,1%,-14%
Cc1ccc2[nH]c(=O)c(CN(Cc3cccnc3)Cc3nnnn3CC3CCCO3)cc2c1 (stereo not given),-6%,7%,i,25%,11%,1%
COc1ccc(CCN(C)C2CC(=O)N(c3ccccc3)C2=O)cc1OC (stereo not given),9.2µM*,-5%,i,?,17%,-1%
Cc1ccc(C)c(NS(=O)(=O)c2cc3c(cc2C)n(C)c(=O)c(=O)n3C)c1,-9%,-20%,i,?,9%,-2%
O=C(CSc1nnc(-c2cccc(F)c2)c(-c2cccc(F)c2)n1)NC1CCCCC1,?,38%,nt,?,nt,-4%
CSc1nsc(SCC(=O)N2CCCc3ccccc32)n1,?,-19%,i,29µM*,-7%,-60%
CCc1nc2c(OCCOc3ccc(F)cc3)cccn2c1N(C)C(=O)CC(C)C,16µM*,?,i,10µM*,?,-28%
Cc1nn(Cc2ccccc2Cl)c(Cl)c1/C=C/C(=O)OCC(=O)NC(N)=O,?,5%,i,2.3µM*,-5%,1%
COc1cccc(/C=N/Nc2nn3cnnc3c3ccccc23)c1,13µM*,13%,i,21µM*,3%,-50%
Cc1cc(C)c2sc(N(Cc3cccnc3)C(=O)CCOc3ccccc3)nc2c1,18µM*,-6%,nt,?,nt,-11%
CCn1c(=O)c(C(=O)Nc2ccccc2C)c(O)c2ccccc21,?,18%,i,23µM*,14%,0%
CCn1cc(C(=O)N[C@@H](CCSC)C(=O)NCCN2CCOCC2)c(=O)c2cc3c(cc21)OCO3,-15%,-6%,i,20%,-3%,-4%
COc1ccccc1N1CCN(C(=O)CCCCCn2c(=S)[nH]c3cc4c(cc3c2=O)OCO4)CC1,?,-4%,i,10µM*,nt,-16%
COc1ccccc1-n1cc(-c2ccc(C)cc2)nc1S(=O)(=O)CC(=O)Nc1ccccc1C(F)(F)F,?,?,?,16µM*,-15%,-3%
CC(C)(C)N1CC(C(=O)Nc2ccc(S(=O)(=O)N3CCCCC3)cc2)CC1=O (stereo not given),?,3%,i,1.6µM*,-21%,0%
COc1ccccc1/C=C/C=N/NC(=O)c1cc(-c2ccco2)[nH]n1,?,33%,?,18µM*,-19%,10%
COc1ccc(N2CCN(CCNC(=O)Nc3ccc(C)cc3Cl)CC2)cc1,?,-1%,i,?,-17%,2%
Nc1nc(C2CC2)c(Sc2sc(N)nc2C2CC2)s1,?,-17%,?,?,50%,-26%
CC1=C(C(=O)Nc2ccc(C)cc2C)C(c2cc(Br)ccc2F)n2ncc(C(=O)Nc3ccc(C)cc3)c2N1 (stereo not given),?,4%,nt,12µM*,nt,-43%
Cc1ccc(Cc2nnc(SCC(=O)Nc3ccccc3)[nH]c2=O)cc1,?,?,i,-3%,11%,-1%
SMILES,TDP1 cell CPT,TGFb SMAD3 inh,ATXN viability,TDP1 cell noCPT,ATXN2 expr inh,HepG2 tox
CCc1ccc2occ(CC(=O)Nc3nnc(C)s3)c2c1,-6%,-14%,i,-24%,15%,2%
Cc1ccc(Nc2nc(CSc3nnc(-c4ccc(F)cc4)n3C)cs2)cc1,15µM*,?,i,?,3%,-12%
Cn1c(=O)[nH]c(=O)c2c1nc(N1CCNCC1)n2Cc1ccccc1Cl,-4%,-2%,?,-23%,-28%,2%
COc1cc(/C=N/NC(=O)Cn2nnc3ccccc32)ccc1O,-13%,-14%,i,?,nt,-1%
COc1ccc(/C=C/C(=O)NC(C)(C)C)cc1S(=O)(=O)N1CCOCC1,-13%,?,i,-7%,1%,1%
O=C(c1ccccc1)N1N=C(c2ccccc2)CC1c1ccccc1[N+](=O)[O-] (stereo not given),-10%,0%,i,?,0%,10%

# Bioassay records: PubChem, National Center for Advancing Translational Sciences (NCATS)
